According to the supplement of paper PMC11417369:
± gives the standard deviation of the averaged measurements. Over roughly 25,000 sequences, “ln(normalized median fluorescence intensity)” has its median near 10; the highest 2% begin near 12. This is one part of a sample in which the highest values are shown more often than they occur.

system: PfAP2-G AP2 domain (GST-tagged); experiment: gcPBM binding intensity (ln(normalized median fluorescence intensity)); higher = stronger DNA binding
How it was run: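 In this array assay, P. falciparum DNA-binding domains with a GST tag, expressed in E. coli, were applied for 1 h to primer-extended double-stranded 36-bp intergenic genomic probes and negative controls on an Agilent 4 × 180k array. Bound protein was visualised with Alexa488 anti-GST antibody at 488 nm. Binding intensity is the highest Masliner-normalised natural-log median intensity across replicate spots of either probe orientation.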

Sequence	gcPBM binding intensity (ln)
CATATAATATAATTATGTACATATATAATAATATAC [XGTACX_site5278]	11.2 ± 0.69
AAAAATTTATTTTGTTTTTTAAGATTTTTTTTTTTT [CACACA_negctrl_site1210]	9.46 ± 0.028
TTTTTTTTTTTTGAGTGTACTAAAATATTACCTTTT [XGTACX_site646]	11.2 ± 0.99
TATATTTATTATAACACACACATATATATATTATAT [CACACA_site1061]	9.905 ± 0.064
ATTTATATATATGTATGTACGTATGTGTGTATATGT [XGTACX_site7587]	11.4 ± 0.88
TTACATGTAAAAGGTACACACATTAGATATACAAAT [CACACA_site6651]	11.3 ± 0.84
AAATAAATAAATAGACGTACAAAAATATTATACATT [XGTACX_site6776]	11.2 ± 0.8
CTCAATATATTTGATTTACACACTTACAATGTATAT [CACACA_site8982]	10.04 ± 0.078
AATTTTATTTAAAGTGCATGTAAAATTAAAACTTTT [TGCATGCA_site989]	10 ± 0.057
GATTTTAATGGGTGTACACATTTATTTATATAAAGT [CACACA_site5317]	11.7 ± 0.93
TATAAATTATATATTTGTACGTATATCACATATATA [XGTACX_site7053]	11.3 ± 0.84
TTCTTTTTAAATATACTAATTATGTATAAAACAGAA [GTGCAC_negctrl_site131]	9.94 ± 0.23
CTATCATATTTATGCACACAAAAATAATTAATTCGT [CACACA_site2614]	10.2 ± 0.23
AAATTAAATAAATTTACACACTAAAAATTACAGATA [CACACA_site4722]	9.88 ± 0.028
CATAAATACTATATATGTACGTAATTTTTAAAACAT [XGTACX_site7710]	11.6 ± 0.83
ATGGTAGTGATTAAAAGTACACGTAATTGTAAAAAT [XGTACX_site387]	11.7 ± 0.79
GAAATATTTGTAAAAACATGCATGGTACTTTTAAAA [TGCATGCA_site6]	11 ± 0.7
TTACATACATACAAGTGTACGCATATATTAATATTA [XGTACX_site4006]	11.8 ± 1
TATATTATATTTTTATGTACTTATTTATTTTGTTTC [XGTACX_site6145]	11.3 ± 0.67
ATAAGTAATATAATATGTACATATATATATATATAT [XGTACX_site3818]	11.2 ± 0.5
GCTATTTATTTATATTGTACTTTTTTTTTTTTTTTT [XGTACX_site3624]	11.7 ± 1.1
GTTACAGAGAATGTTGTGCACATATCAATAATATAT [GTGCAC_site9671]	10.5 ± 0.28
TATATATATATATATTGTACTTTATTTTATATATTC [XGTACX_site5697]	11.2 ± 0.71

Sequence	gcPBM binding intensity (ln)
AATAAATTTAGACACACACACACATATAAATAAATA [CACACA_site6531]	10.1 ± 0.13
TAAATAAAAATACAGTGTACTTTTTTCTATTTAAAA [XGTACX_site3288]	11.7 ± 1.2
TTTTTTTTTTTAATATGTACGTAAAATAAGTTTAAA [XGTACX_site6495]	11.4 ± 0.95
CTTCCTTAGGAATGTACACACATATAAAATATGTTG [CACACA_site6355]	11.4 ± 0.84
AAAAAAAAAAAGTACACACATACATATAAATATATA [CACACA_site1809]	11.6 ± 0.95
TTTATTTATTATTATGTACACACTATATTAAAACAT [CACACA_site700]	11.4 ± 0.87
CACATATATACACATACACACACACCCATACACCCA [CACACA_site8505]	10.5 ± 0.39
ACCATTTGTACTTACGCACACATAAAATATATATAT [CACACA_site1545]	11.5 ± 1
AATATATCTTTTTACGGCAACCATATTTTTCCCATT [CACACA_negctrl_site963]	10.21 ± 0.064
ATAAAAATAAACATACGTACTTACACGAATATACAT [XGTACX_site5989]	11.1 ± 0.65
TAAGTCGCCAAAAGGTGTACACATAATGCATTATCA [XGTACX_site8852]	11.8 ± 0.79
AATGTATAATTATAATGTACAAATAATATATAATAT [XGTACX_site5407]	10.9 ± 0.4
ATTTTTTTTTTTATGTGTACATATATTTTTTTAATT [XGTACX_site7921]	11.6 ± 0.97
ATATTAATATACATATGTACATATATATATATATAT [XGTACX_site7425]	11.2 ± 0.62
AAAAAAAAAAAAACTACACACATACAAATATTTATA [CACACA_site5430]	9.875 ± 0.035
CAGTTATTTTAATGTGGTACACAATTTTAAAATTAT [XGTACX_site8571]	11.5 ± 0.93
ATATATTTTGATTGCACACAGAATTTAAATCATGAT [CACACA_site2343]	10.1 ± 0.2
ATACATATACACATATGTACATATGAAAAGAAAAAT [XGTACX_site6445]	11.1 ± 0.64
ACAAGATGATGGAAATGTACATAAAAAGAATCATAT [XGTACX_site8682]	11.2 ± 0.63
ATTAAAGTTATAAATTCACACATGTAAATGTATTTA [CACACA_site5279]	9.85 ± 0.11
TATATTTATTCCTGTTGTACTTTATATTATTTTTTT [XGTACX_site1415]	11.3 ± 0.6
AATGATTTTGATTAACGTACGTACAAATATATATAT [XGTACX_site6604]	11.5 ± 0.82
